Values joined by “and” are separate entries in the source; they are usually repeats but may differ in a detail not shown here. Equal values may be shown once. A structure can be active in one record and inactive in another. Active and inactive are the calls of the source. How the source made its calls: active means hit-call score of the fitted dose curve at least 0.9, where 1 is the maximum; inactive means score below 0.9.
Experiments:
[1] = APR_HepG2_P-H2AX_72hr: Apredica 72-hour HepG2 Assay for H2AX Phosphorylation (AID 2282916); conditions: imaging, actives raise or lower the signal;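 further: phospho-histone H2A.x immunostain intensity per cell marking DNA damage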
Procedure, shortened: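 Human hepatoma HepG2 cells are dosed across ten concentrations (0.39 to 200 uM, 0.5% v/v DMSO) and incubated 72 hr. Phospho-histone H2A.x is then detected by antibody staining alongside c-Jun and Hoechst, and quantified by automated fluorescence imaging.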

[2] = APR_HepG2_MitoticArrest_72hr: Apredica 72-hour HepG2 Assay for Mitotic Arrest (AID 2282918); conditions: high-content imaging, actives raise or lower the signal
Procedure, shortened: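 HepG2 cells treated 72 h at 0.39–200 uM, 0.5% DMSO final; formaldehyde-fixed, stained with Hoechst 33342 and phospho-histone H3 antibody, imaged by high-content fluorescence; bidirectional fit versus DMSO.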

[3] = APR_HepG2_MicrotubuleCSK_72hr: Apredica 72-hour HepG2 Assay for Microtubule CSK Stabilty (AID 2282919); conditions: HepG2 microtubule cytoskeleton, high-content imaging, actives raise or lower the signal
Procedure, shortened: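 Ten-point dosing (0.39–200 uM, 0.5% DMSO) of HepG2 for 72 hr, with taxol as the cytoskeletal positive control. The cells were formaldehyde-fixed and then stained with alpha-tubulin/Cy5 and Hoechst. Imaging at 20x used a −2 um Z offset for tubulin.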

[4] = APR_HepG2_P-H2AX_24hr: Apredica 24-hour HepG2 Assay for H2AX Phosphorylation (AID 2282920); conditions: high-content imaging, actives raise or lower the signal
Procedure, shortened: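 HepG2 cells dosed 24 h at 0.39–200 uM (10 points, duplicate, 0.5% DMSO final). Formaldehyde-fixed and permeabilized, then immunostained for phospho-H2A.x with Hoechst. Fluorescence quantified by high-content imaging, fitted bidirectionally versus DMSO.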

[5] = APR_HepG2_StressKinase_72hr: Apredica 72-hour HepG2 Assay for Stress Kinase (AID 2282921); conditions: HepG2 stress kinase (phospho-c-Jun) imaging, actives raise or lower the signal
Procedure, shortened: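 After a 72 h compound treatment spanning 0.39 to 200 uM, formaldehyde-fixed cells are labelled for phosphorylated c-Jun and nuclei, imaged by automated fluorescence microscopy, and activity is fitted in both directions relative to DMSO controls.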

[6] = APR_HepG2_StressKinase_24hr: Apredica 24-hour HepG2 Assay for Stress Kinase (AID 2282922); conditions: HepG2 stress kinase (phospho-c-Jun) imaging, actives raise or lower the signal
Procedure, shortened: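 After 24 hr compound treatment (up to 200 uM, final DMSO 0.5% v/v), HepG2 cells are fixed and multiplex-labeled; phospho-c-Jun intensity is captured by high-content fluorescence imaging and analyzed relative to DMSO.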

[7] = APR_HepG2_p53Act_72hr: Apredica 72-hour HepG2 Assay for p53 Activation (AID 2282923); conditions: high-content imaging, actives raise or lower the signal;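 further: average cellular p53 protein immunofluorescence intensity in HepG2 cells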
Procedure, shortened: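 Imaging-based endpoint: after 72 hr compound exposure (up to 200 uM, 0.5% DMSO), fixed and permeabilized monolayers were labelled with anti-p53 antibody and imaged; signal change in either direction was fitted relative to DMSO controls.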

[8] = APR_HepG2_MitoMass_72hr: Apredica 72-hour HepG2 Assay for Mitochondrial Mass (AID 2282924); conditions: high-content imaging, actives raise or lower the signal;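 further: MitoTracker Red CMXRos stain intensity per cell imaged as mitochondrial mass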
Procedure, shortened: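 Steps: treat HepG2 72 hr (0.39–200 uM, duplicate wells); load MitoTracker Red CMXRos, 250 nM, 30 min; fix with 3.7% formaldehyde, permeabilise with 0.5% Triton X-100; capture images, nuclei via Hoechst 33342; fit bidirectionally against DMSO.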

[9] = APR_HepG2_NuclearSize_72hr: Apredica 72-hour HepG2 Assay for Nuclear Size (AID 2282925); conditions: high-content imaging, actives raise or lower the signal
Procedure, shortened: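 Compounds (0.39–200 uM, final DMSO 0.5%) were applied to HepG2 for 72 hr. Cells were then formaldehyde-fixed, permeabilized and labelled with Hoechst 33342. Nuclear diameter was quantified from six images per well.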

[10] = ATG_CRE_CIS: Attagene CIS-FACTORIAL HepG2 Assay for human cAMP Responsive Element (CRE) binding protein 3 (AID 2282926); conditions: HepG2 CRE cis-reporter, Attagene multiplexed mRNA; actives raise or lower the signal
Procedure, shortened: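 Induced reporter mRNA from a CRE cis element, measured in HepG2 among many multiplexed units at 24 h. Detection used RT-PCR plus capillary electrophoresis of fluorescent fragments; DMSO served as negative control.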

[11] = target: CCAAT/enhancer-binding protein beta (Homo sapiens) (UniProt P17676); assay: ATG_C_EBP_CIS: Attagene CIS-FACTORIAL HepG2 Assay for human CCAAT/Enhancer Binding Protein (C/EBP) beta (AID 2282927); conditions: HepG2 Attagene cis-factorial transcription factor reporter; actives raise or lower the signal
CCAAT/enhancer-binding protein beta (Homo sapiens), sequence (P17676 whole entry, looked up, the tested form may be a part): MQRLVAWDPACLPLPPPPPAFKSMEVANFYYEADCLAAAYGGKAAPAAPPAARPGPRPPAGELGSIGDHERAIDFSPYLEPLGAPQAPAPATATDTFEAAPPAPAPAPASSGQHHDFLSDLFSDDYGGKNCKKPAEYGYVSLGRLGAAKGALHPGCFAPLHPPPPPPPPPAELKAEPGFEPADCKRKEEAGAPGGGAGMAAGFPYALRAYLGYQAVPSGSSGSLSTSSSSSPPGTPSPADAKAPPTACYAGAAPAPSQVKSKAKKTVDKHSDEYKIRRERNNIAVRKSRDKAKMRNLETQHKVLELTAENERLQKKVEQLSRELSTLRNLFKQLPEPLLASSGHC
Procedure, shortened: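 Chemical-treated HepG2 cells (24 h) bearing cis-regulated reporter constructs were processed for total RNA, then reverse transcription, PCR amplification, fluorescent primer extension and fragment analysis; gain- and loss-of-signal were fitted against DMSO.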

[12] = ATG_DR4_LXR_CIS: Attagene CIS-FACTORIAL HepG2 Assay for human Liver X Receptor (LXR), DR4 submotif (AID 2282929); conditions: HepG2 Attagene DR4 cis-reporter, mRNA transcription; actives raise or lower the signal
Procedure, shortened: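 HepG2 cells transiently transfected with cis-promoter-driven multiplexed reporter units (DR4 element) were dosed for 24 h. Reporter mRNA was quantified by RT-PCR, fluorescent primer extension, HpaI digestion and capillary electrophoresis; bidirectional fitting versus DMSO baseline.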

[13] = target: Aryl hydrocarbon receptor (Homo sapiens) (UniProt P35869); assay: ATG_Ahr_CIS: Attagene CIS-FACTORIAL HepG2 Assay for human Aryl Hydrocarbon Receptor (Ahr) (AID 2282930); conditions: HepG2 AhR cis-factorial reporter transcription; actives raise or lower the signal
Aryl hydrocarbon receptor (Homo sapiens), sequence (P35869 whole entry, looked up): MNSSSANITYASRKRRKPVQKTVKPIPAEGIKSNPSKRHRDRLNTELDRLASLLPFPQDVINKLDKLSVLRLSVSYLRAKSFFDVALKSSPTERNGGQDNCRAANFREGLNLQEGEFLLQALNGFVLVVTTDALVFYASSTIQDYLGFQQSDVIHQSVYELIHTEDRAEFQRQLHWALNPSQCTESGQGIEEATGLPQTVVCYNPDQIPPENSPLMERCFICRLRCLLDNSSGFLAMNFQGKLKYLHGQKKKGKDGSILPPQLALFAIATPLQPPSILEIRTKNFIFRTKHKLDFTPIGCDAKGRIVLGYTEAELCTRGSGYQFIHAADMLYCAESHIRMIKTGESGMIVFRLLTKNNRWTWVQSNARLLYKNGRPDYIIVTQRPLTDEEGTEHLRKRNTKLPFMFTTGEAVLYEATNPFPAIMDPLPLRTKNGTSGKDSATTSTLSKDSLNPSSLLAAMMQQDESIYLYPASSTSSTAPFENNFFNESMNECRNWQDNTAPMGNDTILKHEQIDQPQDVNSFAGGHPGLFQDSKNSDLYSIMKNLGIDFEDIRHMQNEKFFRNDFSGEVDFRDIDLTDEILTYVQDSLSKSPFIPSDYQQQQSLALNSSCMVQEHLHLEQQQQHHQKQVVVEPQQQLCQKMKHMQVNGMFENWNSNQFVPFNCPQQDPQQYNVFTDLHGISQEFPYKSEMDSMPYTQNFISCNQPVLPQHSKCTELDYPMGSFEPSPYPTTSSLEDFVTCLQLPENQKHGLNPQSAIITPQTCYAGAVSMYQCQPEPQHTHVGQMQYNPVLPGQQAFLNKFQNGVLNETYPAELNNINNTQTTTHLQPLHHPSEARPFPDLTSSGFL
Procedure, shortened: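 Following 24 h of chemical dosing, transfected HepG2 liver cells with cis-driven reporter units were lysed for RNA; reporter mRNA was quantified via RT-PCR and capillary electrophoresis, and responses fitted bidirectionally from DMSO.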

[14] = ATG_AP_1_CIS: Attagene CIS-FACTORIAL HepG2 Assay for human Activator Protein 1 (AP-1) (AID 2282931); conditions: HepG2 Attagene cis-factorial AP-1 reporter mRNA; actives raise or lower the signal
Procedure, shortened: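 HepG2 cells transiently transfected with cis-element-driven multiplex reporter units; 24 h compound exposure. Reporter mRNA quantified by RT-PCR, FAM-labelled fragments resolved by capillary electrophoresis; bidirectional fit versus DMSO baseline.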

[15] = ATG_BRE_CIS: Attagene CIS-FACTORIAL HepG2 Assay for human Bone Morphogenetic Protein (BMP) Response Element (BRE) (AID 2282933); conditions: HepG2 BMP response element reporter, Attagene transcription factor profiling; actives raise or lower the signal
Procedure, shortened: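 Gain- or loss-of-signal was derived by bidirectional fitting against DMSO controls. The signal came from reporter mRNA, measured by RT-PCR and capillary electrophoresis, in HepG2 cells transiently carrying multiple reporter units and dosed for 24 h.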

[16] = target: Transcription factor E2F1 (Homo sapiens) (UniProt Q01094); assay: ATG_E2F_CIS: Attagene CIS-FACTORIAL HepG2 Assay for human E2F Transcription Factor 1 (AID 2282935); conditions: HepG2 Attagene cis-reporter, E2F reporter RNA transcripts; actives raise or lower the signal
Transcription factor E2F1 (Homo sapiens), sequence (Q01094 whole entry, looked up): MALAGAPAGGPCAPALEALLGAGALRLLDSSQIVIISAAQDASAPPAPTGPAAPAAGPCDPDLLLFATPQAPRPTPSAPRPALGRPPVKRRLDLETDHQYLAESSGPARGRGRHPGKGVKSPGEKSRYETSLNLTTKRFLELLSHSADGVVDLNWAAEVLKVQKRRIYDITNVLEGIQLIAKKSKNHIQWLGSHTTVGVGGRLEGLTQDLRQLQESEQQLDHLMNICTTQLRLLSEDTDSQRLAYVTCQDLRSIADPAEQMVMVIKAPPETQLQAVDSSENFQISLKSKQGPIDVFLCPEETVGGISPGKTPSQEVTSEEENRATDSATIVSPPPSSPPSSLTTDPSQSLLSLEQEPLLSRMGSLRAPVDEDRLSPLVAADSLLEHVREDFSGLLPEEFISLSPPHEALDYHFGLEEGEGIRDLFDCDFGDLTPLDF
Procedure, shortened: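 First, HepG2 cells were transfected with reporter transcription units. Next, they were dosed for 24 h. Then RNA was isolated, converted to cDNA, PCR-amplified, FAM-labeled, HpaI-digested and analyzed by capillary electrophoresis.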

[17] = APR_HepG2_MitoMembPot_72hr: Apredica 72-hour HepG2 Assay for Mitochondrial Membrane Potential (AID 2282917); conditions: imaging, actives raise or lower the signal
Procedure, shortened: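 HepG2 cells exposed 72 h to compounds at 0.39–200 uM (0.5% v/v DMSO, duplicates); MitoTracker Red CMXRos 250 nM loaded 30 min before 3.7% formaldehyde fixation, imaged by HCS fluorescence. Bidirectional fit versus DMSO.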

[18] = target: Retinoic acid receptor alpha (Homo sapiens) (UniProt P10276); assay: ATG_DR5_RAR_CIS: Attagene CIS-FACTORIAL HepG2 Assay for human Retinoic Acid Receptor Alpha (RARE), DR5 submotif (AID 2282934); conditions: HepG2 Attagene cis-factorial RARE DR5 reporter, mRNA; actives raise or lower the signal
Retinoic acid receptor alpha (Homo sapiens), sequence (P10276 whole entry, looked up): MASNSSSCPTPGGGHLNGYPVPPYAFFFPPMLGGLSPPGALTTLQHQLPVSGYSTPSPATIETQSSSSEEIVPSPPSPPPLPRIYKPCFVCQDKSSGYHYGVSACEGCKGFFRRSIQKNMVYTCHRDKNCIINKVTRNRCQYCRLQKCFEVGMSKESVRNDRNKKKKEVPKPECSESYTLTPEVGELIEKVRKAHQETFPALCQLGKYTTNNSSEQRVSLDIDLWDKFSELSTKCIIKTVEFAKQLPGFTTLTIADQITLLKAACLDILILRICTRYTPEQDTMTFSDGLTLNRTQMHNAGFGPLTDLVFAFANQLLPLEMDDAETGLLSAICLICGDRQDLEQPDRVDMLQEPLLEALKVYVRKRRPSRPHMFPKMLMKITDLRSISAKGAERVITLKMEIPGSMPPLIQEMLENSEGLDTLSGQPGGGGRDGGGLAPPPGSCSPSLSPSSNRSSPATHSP
Procedure, shortened: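 Transfected HepG2 reporter cells are exposed to chemicals for 24 h. Then RNA is extracted and the DR5 element reporter transcript is measured by RT-PCR and capillary electrophoresis, with bidirectional curve fitting relative to DMSO.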

[19] = ATG_CMV_CIS: Attagene CIS-FACTORIAL HepG2 Assay for human CMV (Internal Marker) (AID 2282928); conditions: HepG2 CMV promoter reporter, transcription factor profiling; actives raise or lower the signal;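 further: endpoint acts as a background internal control marker rather than a target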
Procedure, shortened: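 24 h chemical treatment, HepG2 with transient multi-reporter transfection; RNA → oligo(dT) RT → PCR → 6-FAM extension → HpaI digest → CE fluorescence. Bidirectional fit, DMSO negative control.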

[20] = ATG_AP_2_CIS: Attagene CIS-FACTORIAL HepG2 Assay for human Activator Protein 2 (AP-2) (AID 2282932); conditions: HepG2 AP-2 cis-reporter, Attagene transcription factor profiling; actives raise or lower the signal
Procedure, shortened: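 Cells (HepG2) transfected with promoter-driven reporter constructs, treated 24 h. Total RNA reverse-transcribed, reporter cDNA PCR-amplified, FAM-labelled by primer extension, digested, resolved by capillary electrophoresis. Activity fitted both directions versus DMSO.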

Measured: AC50

CC(=O)S[C@@H]1CC2=CC(=O)CC[C@]2(C)[C@H]2CC[C@@]3(C)[C@@H](CC[C@@]34CCC(=O)O4)[C@H]12
inactive: [3] | [9] | [10] | [11] | [12] | [13] | [14] | [15] | [16]
active: [1] 35 µM | [2] 53.6 µM | [4] 46.4 µM | [5] 49.3 µM | [6] 48.6 µM | [7] 40.3 µM | [8] 96.8 µM | [10] 25.5 µM and 17.9 µM and 3.75 µM | [12] 10.6 µM and 12.5 µM and 11.8 µM | [15] 70.9 µM and 152 µM

CCOC(=O)COc1cc(-n2ncc(C(F)(F)F)c(C)c2=O)c(F)cc1Cl
not listed: [11] | [19] | [20]
inactive: all other assays above

C[C@]12CC[C@@H]3c4ccc(O)cc4C[C@@H](CCCCCCCCCS(=O)CCCC(F)(F)C(F)(F)F)[C@H]3[C@@H]1CC[C@@H]2O (some centres undefined)
active: [17] 22 µM
not listed: [11]
inactive: all other assays above

CCCCCCC(C)OC(=O)COc1nc(F)c(Cl)c(N)c1Cl (centres undefined)
active: [3] 106 µM
not listed: [13] | [18] | [20]
inactive: all other assays above

CCCCC(CC)CN1C(=O)C2C3C=CC(C3)C2C1=O (centres undefined)
active: [3] 85.7 µM | [12] 85.4 µM | [14] 69.6 µM | [15] 45.3 µM
not listed: [17] | [18]
inactive: all other assays above

CCOC(=O)[C@H](C)Oc1ccc(Oc2nc3ccc(Cl)cc3o2)cc1
not listed: [11]
inactive: all other assays above

— PubChem BioAssay (EPA / NIEHS)
